# Measured values as given in PubChem BioAssay (Tox21).
# Values joined by “and” are separate entries in the source; they are usually repeats but may differ in a detail not shown here. Equal entries are not always repeated. Inconclusive results are not listed. Where a call stands in place of a potency, no number is given. Active and inactive are the calls of the source. Calls follow the shape of the dose curve; as a rule, active = well fitted cell-killing curve with a large enough effect in the repeat runs; inconclusive = weak or mixed curves, or effect the other way; inactive = no such curve, though single readings can be large or run the other way.
# Assay: qHTS assay to identify small molecule antagonists of the thyroid receptor (TR) signaling pathway - cell viability counter screen (AID 743064); also: nearly all actives have a fitted effect of over 50% in size
# Details: GH3.TRE-Luc viability, CellTiter-Fluor, 24 h; series mostly up to 70.3 µM; activity change, negative = cytotoxic: at the top concentration
# Description: National Center for Advancing Translational Sciences [NCATS]
# NIH Chemical Genomics Center [NCGC]
# U.S. Environmental Protection Agency [EPA]
# National Institutes of Environmental Health Sciences [NIEHS]
# National Toxicology Program [NTP]
# U.S. Food and Drug Administration [FDA]
# Thyroid receptor (TR), a nuclear hormone receptor, plays an important role in development, proliferation, differentiation, metabolism, brain function, and cardiovascular system. […] To profile the Tox21 10K compound library in TR signaling, a cell-based GH3-TRE-Luc assay (GH3.TRE-Luc cell line, developed by the laboratory of Dr. Albertinka J. Murk, Wageningen University) was used to measure the inhibition of TR. GH3 (rat pituitary tumor) cells stably expressing a TR activity sensor consisting of two TR response elements and a luciferase reporter gene. The cytotoxicity of the Tox21 compound library against the GH3.TRE-Luc cell line was tested in parallel by measuring the cell viability using CellTiter-Fluor assay (Promega, Madison, WI) in the same wells.
# Tox21 Assay Protocol Summary:
# GH3.TRE-Luc cells were dispensed at 1500 cells/4 uL/well into 1536-well white solid bottom plates using a Multidrop Combi dispenser (Thermo Fisher Scientific Inc., Waltham, MA). After the assay plates were incubated at 37 C for 4 hours, 23 nL of library compound or DMSO controls was transferred to the assay plates by a pintool station (Kalypsys, San Diego, CA), followed by addition of 1 ul of T3 (1 nM, final concentration in the wells) to stimulate TR transactivation. The assay plates were incubated at 37 C for 23.5 h, and then 1 uL of CellTiter-Fluor reagent (Promega, Madision, WI) of measuring cytotoxicity was added to each well using a Bioraptr Flying Reagent Dispenser (FRD) workstation (Beckman Coulter, Indianapolis, IN, USA). The plates were incubated at 37C and 5% CO2 for additional 30 min, and fluorescence intensity was measured by a ViewLux plate reader (PerkinElmer, Shelton, CT).
# Potency is read from the fitted curve at half-maximal effect.
Compound,Potency,"activity change, negative = cytotoxic"
COC(=O)OC,inactive,
CC(C)(CO)CO,,9.35% (inactive)
CCCCCC(C)=O,inactive,
O=[N+]([O-])c1ccccc1C(F)(F)F,inactive,
CN1Cc2c(N)cccc2C(c2ccccc2)C1 (stereo not given),,12.5% (inactive)
CCCCCNCCCCC,inactive,
CC(COCC(C)OC(=O)c1ccccc1)OC(=O)c1ccccc1 (stereo not given),,22% (inactive)
O=Cc1ccc(CO)o1,,10.5% (inactive)
CC(CN1c2ccccc2Sc2ccccc21)N(C)C (stereo not given),23.7 µM (active) and 5.5 µM (active) and 30.6 µM (active),
CC(=O)OC/C=C(\C)CCC=C(C)C,inactive,
Cc1ccc([N+](=O)[O-])cc1N,inactive,
Cc1ccccc1C=O,inactive,
Brc1ccc(Oc2ccc(Br)cc2)cc1,inactive,
O=c1n(CCCN2CCN(c3cccc(Cl)c3)CC2)nc2ccccn12,,-2.79% [at 32.5 µM] (inactive)
CC(=O)OC(C)(C)C1CC=C(C)CC1 (stereo not given),inactive,
CCCOCC(C)O (stereo not given),inactive,
CC/C=C(\C(=O)N[C@@H]1C(=O)N2C(C(=O)OCOC(=O)C(C)(C)C)=C(COC(N)=O)CS[C@H]12)c1csc(N)n1,inactive,
N#CCC(=O)O,,26.6% (inactive)
C=C1C[C@]23C[C@@]1(O)CC[C@H]2[C@@]12C=C[C@H](O)[C@@](C)(C(=O)O1)[C@H]2[C@@H]3C(=O)O,inactive,
CC(C)(C)NC[C@H](O)COc1nsnc1N1CCOCC1,inactive,

Compound,Potency,"activity change, negative = cytotoxic"
OB(O)O,inactive,
Cc1cccc(C)c1[N+](=O)[O-],inactive,
CCN(CC)CCNC(=O)c1ccc(N)cc1,inactive,
CCCCCCCCCCCCCC(=O)O,,-11.8% (inactive)
C=C(C)CC(C)(C)C,inactive,
O=C1OC(=O)c2c(Cl)c(Cl)c(Cl)c(Cl)c21,inactive,
CC(=O)OCCC(C)C,inactive,
CCCCCCCCC(=O)O,inactive,
OC1CCCCC1,inactive,
CCOC(=O)c1ccc(O)cc1,,-8.25% (inactive)
Cc1ccc(C(C)C)cc1,inactive,
COc1c2ccoc2cc2oc(=O)ccc12,,8.22% (inactive)
C1CCCNCC1,inactive,
COC(=O)/C=C\C(=O)OC,,-1.74% (inactive)
Clc1cccc(Cl)c1NC1=NCCN1,inactive,
Cc1cc(C)c(O)c(C)c1,,-20.1% (inactive)
CC1(C)[C@@H](O[C@H]2O[C@H](C(=O)O)[C@@H](O)[C@H](O)[C@H]2O[C@@H]2O[C@H](C(=O)O)[C@@H](O)[C@H](O)[C@H]2O)CC[C@]2(C)[C@H]3C(=O)C=C4[C@@H]5C[C@@](C)(C(=O)O)CC[C@]5(C)CC[C@@]4(C)[C@]3(C)CC[C@@H]12,inactive,
CC(=O)Nc1ccc(CC(=O)O)cc1,,16.7% (inactive)
CC(C)c1ccc(C(C)C)cc1,inactive,
COc1c(Cl)ccc(Cl)c1C(=O)O,inactive,
